In PubChem BioAssay (Tox21):
Where “and” joins values, the source holds several entries; their conditions need not be identical. Identical values can stand only once. Records with an inconclusive call do not appear. Some structures have more than one record in an assay (separate samples or runs), and their calls can disagree. Calls of active or inactive are those of the source. Unless noted, calls follow the shape of the full dose curve.

What was measured:
[1] = qHTS assay to identify small molecule agonists of the peroxisome proliferator-activated receptor delta (PPARd) signaling pathway - cell viability counter screen (AID 743211; active = well fitted curve in the direction sought with a large enough effect in the repeat runs; an effect the other way counts as inactive or inconclusive; also: nearly all actives have a fitted effect of over 55% in size)
How it was run: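 Read-out: CellTiter-Glo luminescence, 30 min RT, measured in the same wells as the beta-lactamase reporter. Cells: GeneBLAzer PPAR delta UAS-bla HEK293H, 3000 cells/well, compound exposure 17 h at 37C.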

[2] = qHTS assay to identify small molecule antagonists of the peroxisome proliferator-activated receptor delta (PPARd) signaling pathway - cell viability counter screen (AID 743213; active = well fitted curve in the direction sought with a large enough effect in the repeat runs; an effect the other way counts as inactive or inconclusive; also: nearly all actives have a fitted effect of over 50% in size; also: potency is read from the fitted curve at half-maximal effect)
How it was run: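 CellTiter-Glo was added to PPARd-bla HEK293H wells following 17 h compound treatment in the presence of 300 nM L165041. Luminescence was recorded after 30 min at room temperature.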

[3] = molecular target: Bile acid receptor (Homo sapiens) (UniProt Q96RI1); assay: qHTS assay to identify small molecule antagonists of the farnesoid-X-receptor (FXR) signaling pathway (AID 743217; active = well fitted inhibition curve with a large enough effect in the signal ratio in the repeat runs, not every such curve was filed as active; the % refers to the signal ratio; also: potency is read from the fitted curve at half-maximal effect)
How it was run: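 Read-out: beta-lactamase FRET fluorescence (LiveBLAzer B/G substrate, 2 h, room temperature) in GeneBLAzer FXR-UAS-bla HEK 293T cells. Compounds were co-dosed with 50 uM chenodeoxycholic acid (final) and incubated 16 h at 37 °C.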

[4] = qHTS assay to identify small molecule agonists of the farnesoid-X-receptor (FXR) signaling pathway - cell viability counter screen (AID 743218; active = well fitted curve in the direction sought with a large enough effect in the repeat runs; an effect the other way counts as inactive or inconclusive; also: nearly all actives have a fitted effect of over 45% in size; also: potency is read from the fitted curve at half-maximal effect)
How it was run: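 Luminescence from CellTiter-Glo, read after 30 min at RT, reports viability of GeneBLAzer FXR-UAS-bla HEK 293T cells treated 16 h with compounds in the wells used for the beta-lactamase reporter.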

[5] = molecular target: Bile acid receptor (Homo sapiens) (UniProt Q96RI1); assay: qHTS assay to identify small molecule agonists of the farnesoid-X-receptor (FXR) signaling pathway (AID 743220; active = well fitted activation curve with a large enough effect in the signal ratio in the repeat runs, not every such curve was filed as active; the % refers to the signal ratio)
How it was run: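 FXR-UAS-bla HEK 293T cells carrying a UAS-driven beta-lactamase reporter were plated for 5 h at 37C/5% CO2, then exposed to DMSO-dissolved Tox21 10K compounds for 16 h at 37C. A LiveBLAzer B/G FRET substrate was loaded for 2 h at room temperature before fluorescence reading.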

[6] = qHTS assay to identify small molecule antagonists of the farnesoid-X-receptor (FXR) signaling pathway - cell viability counter screen (AID 743221; active = well fitted cell-killing curve with a large enough effect in the repeat runs, not every such curve was filed as active; also: nearly all actives have a fitted effect of over 50% in size; also: potency is read from the fitted curve at half-maximal effect)
How it was run: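 HEK 293T FXR-bla cells, 5 h pre-incubation; compound + CDCA 50 uM final, 16 h, 37 C; beta-lactamase FRET read first, then CellTiter-Glo luminescence, 30 min RT.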

[7] = molecular target: Vitamin D3 receptor (Homo sapiens) (UniProt P11473); assay: qHTS assay to identify small molecule agonists of the vitamin D receptor (VDR) signaling pathway (AID 743222)
How it was run: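 Beta-lactamase reporter readout (LiveBLAzer B/G FRET, 2 h RT) in VDR-bla cells after 16 h compound treatment at 37C, 5% CO2; cells pre-incubated 4 h before pin transfer of DMSO solutions.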

[8] = molecular target: Vitamin D3 receptor (Homo sapiens) (UniProt P11473); assay: qHTS assay to identify small molecule antagonists of the vitamin D receptor (VDR) signaling pathway (AID 743223; active = well fitted inhibition curve with a large enough effect in the signal ratio in the repeat runs, not every such curve was filed as active; the % refers to the signal ratio)
How it was run: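 Beta-lactamase reporter read-out: FRET substrate fluorescence after 2 h at room temperature, following 16 h exposure of VDR-bla cells to test compound plus 3 nM (final) 1alpha,25-dihydroxyvitamin D3 agonist at 37C.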

[9] = qHTS assay to identify small molecule agonists of the vitamin D receptor (VDR) signaling pathway - cell viability counter screen (AID 743224; active = well fitted curve in the direction sought with a large enough effect in the repeat runs; an effect the other way counts as inactive or inconclusive; also: series mostly up to about 63 µM; nearly all actives have a fitted effect of over 50% in size)
How it was run: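 Cytotoxicity counter screen: VDR-bla cells, 16 h compound exposure at 37C, 5% CO2; CellTiter-Glo luminescence, 30 min RT, same wells as bla read.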

[10] = qHTS assay to identify small molecule antagonists of the vitamin D receptor (VDR) signaling pathway - cell viability counter screen (AID 743225; active = well fitted curve in the direction sought with a large enough effect in the repeat runs; an effect the other way counts as inactive or inconclusive; also: nearly all actives have a fitted effect of over 50% in size; also: potency is read from the fitted curve at half-maximal effect)
How it was run: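 Viability counter screen run in the same wells as the beta-lactamase reporter assay: HEK 293T VDR-UAS-bla cells, 16 h compound exposure at 37C with 3 nM (final) 1-alpha,25-dihydroxyvitamin D3. CellTiter-Glo luminescence, 30 min, room temperature.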

[11] = qHTS assay to identify small molecule agonists of the NFkB signaling pathway - cell viability counter screen (AID 1159515); also: nearly all actives have a fitted effect of over 55% in size; also: potency is read from the fitted curve at half-maximal effect
How it was run: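 ME-180 NFkB-bla cells, 2,000/well; overnight attach; compound 5 hr, 37 C/5% CO2; LiveBLAzer substrate 1.5 hr RT; then CellTiter-Glo in same wells, 30 min RT, luminescence read.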

[12] = qHTS assay to identify small molecule agonists of the endoplasmic reticulum stress response signaling pathway (AID 1159516; active = well fitted activation curve with a large enough effect in the signal ratio in the repeat runs, not every such curve was filed as active; the % refers to the signal ratio)
How it was run: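 HeLa ESRE-bla reporter line; cpd 5 h, 37 C/5% CO2; LiveBLAzer B/G FRET substrate 2 h RT; ex 405, em 460/530 nm.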

[13] = qHTS assay to identify small molecule agonists of the endoplasmic reticulum stress response signaling pathway - cell viability counter screen (AID 1159517)
How it was run: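 ESRE-bla HeLa cells (1,500/well) were plated overnight at 37 C and exposed to compounds for 5 hr. After the 2 hr beta-lactamase substrate read, CellTiter-Glo went into the same wells, and luminescence was read after 30 min at room temperature.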

[14] = qHTS assay to identify small molecule antagonists of the retinoid-related orphan receptor gamma (ROR-gamma) signaling pathway - cell viability counter screen (AID 1159520; active = well fitted curve in the direction sought with a large enough effect in the repeat runs; an effect the other way counts as inactive or inconclusive; also: nearly all actives have a fitted effect of over 50% in size)
How it was run: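 Cytotoxicity was read from cellular ATP (CellTiter-Glo luminescence) after 16 hr at 37 C with 1 uM doxycycline induction. The inducer was added 2 hr after compound transfer to Tet-on ROR gamma CHO cells.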

[15] = molecular target: Nuclear receptor ROR-gamma (Homo sapiens) (UniProt P51449); assay: qHTS assay to identify small molecule antagonists of the retinoid-related orphan receptor gamma (ROR-gamma) signaling pathway (AID 1159521; active = well fitted curve in the direction sought with a large enough effect in the repeat runs; an effect the other way counts as inactive or inconclusive; also: nearly all actives have a fitted effect of over 50% in size; also: potency is read from the fitted curve at half-maximal effect)
How it was run: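 Luminescence readout (ONE-Glo, 30 min RT) after 16 h doxycycline induction; loss of signal scored as antagonism. CHO cells with TET-inducible RORγ and RORE-LUC reporter; compounds added 2 h before 1 uM final doxycycline.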

[16] = molecular target: Retinoic acid receptor RXR-alpha (Homo sapiens) (UniProt P19793); assay: qHTS assay to identify small molecule agonists of the RXR signaling pathway (AID 1159527); also: nearly all actives have a fitted effect of over 35% in size
How it was run: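 Agonist mode; 9-cis retinoic acid positive control. HEK 293T UAS-bla reporter cells, 2% charcoal-stripped FBS, 16 hr compound exposure at 37 C/5% CO2. LiveBLAzer B/G FRET substrate 2 hr RT; ex 405, em 460/530 nm.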

[17] = molecular target: Peroxisome proliferator-activated receptor delta (Homo sapiens) (UniProt Q03181); assay: qHTS assay to identify small molecule agonists of the peroxisome proliferator-activated receptor delta (PPARd) signaling pathway (AID 743212)
How it was run: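 Beta-lactamase reporter readout: a ratiometric FRET signal from the LiveBLAzer substrate after 2 h at room temperature. Compound exposure at 37 °C in PPARδ-bla HEK293H cells driven by an upstream activator sequence.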

[18] = molecular target: Peroxisome proliferator-activated receptor delta (Homo sapiens) (UniProt Q03181); assay: qHTS assay to identify small molecule antagonists of the peroxisome proliferator-activated receptor delta (PPARd) signaling pathway (AID 743215; active = well fitted inhibition curve with a large enough effect in the signal ratio in the repeat runs, not every such curve was filed as active; the % refers to the signal ratio;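 also: cells stimulated with agonist L165041 at 300 nM final during compound exposure; series mostly up to about 62 µM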)
How it was run: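 HEK293H GeneBLAzer PPARd UAS-bla reporter cells; cpd + L165041 300 nM final, 17 h 37 C; LiveBLAzer B/G FRET substrate 2 h RT; fluorescence intensity read-out. Antagonist mode.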

[19] = qHTS assay to identify small molecule agonists of the AP-1 signaling pathway - cell viability counter screen (AID 1159525); also: nearly all actives have a fitted effect of over 55% in size
How it was run: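 Intracellular ATP by Cell Titer Glo luminescence (30 min, RT) in the same ME-180 AP-1-bla wells after the 5 h compound exposure at 37 °C. Normalised to tetra n-octyl ammonium bromide and DMSO controls.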

[20] = qHTS assay to identify small molecule agonists of the AP-1 signaling pathway (AID 1159526)

Measured: Potency

Sequence of Vitamin D3 receptor (Homo sapiens) (P11473 whole entry, looked up): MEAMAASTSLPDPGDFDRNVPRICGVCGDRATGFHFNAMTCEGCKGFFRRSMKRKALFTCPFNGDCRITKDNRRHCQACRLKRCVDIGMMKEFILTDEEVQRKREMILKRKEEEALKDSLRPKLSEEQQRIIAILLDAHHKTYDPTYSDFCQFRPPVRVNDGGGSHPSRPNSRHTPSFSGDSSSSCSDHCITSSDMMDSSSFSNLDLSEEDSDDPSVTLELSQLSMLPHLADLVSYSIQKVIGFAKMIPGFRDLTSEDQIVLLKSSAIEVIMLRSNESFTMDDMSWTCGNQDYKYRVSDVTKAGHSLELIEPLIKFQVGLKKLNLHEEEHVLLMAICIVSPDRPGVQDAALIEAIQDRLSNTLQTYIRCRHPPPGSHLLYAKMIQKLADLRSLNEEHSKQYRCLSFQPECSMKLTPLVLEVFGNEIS
Sequence of Retinoic acid receptor RXR-alpha (Homo sapiens) (P19793 whole entry, looked up): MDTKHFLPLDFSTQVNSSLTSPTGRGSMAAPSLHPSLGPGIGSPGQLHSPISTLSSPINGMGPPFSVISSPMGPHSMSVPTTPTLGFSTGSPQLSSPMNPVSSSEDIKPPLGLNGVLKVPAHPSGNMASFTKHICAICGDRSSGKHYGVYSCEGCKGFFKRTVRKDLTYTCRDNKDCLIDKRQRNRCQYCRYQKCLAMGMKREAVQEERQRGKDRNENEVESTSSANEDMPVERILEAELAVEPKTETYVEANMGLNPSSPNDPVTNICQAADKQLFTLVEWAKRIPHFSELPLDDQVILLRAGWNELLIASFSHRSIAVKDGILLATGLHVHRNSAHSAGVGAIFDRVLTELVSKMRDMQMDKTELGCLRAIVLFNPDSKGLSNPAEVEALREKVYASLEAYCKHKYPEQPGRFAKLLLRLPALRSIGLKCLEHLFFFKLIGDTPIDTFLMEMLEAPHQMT
Sequence of Peroxisome proliferator-activated receptor delta (Homo sapiens) (Q03181 whole entry, looked up): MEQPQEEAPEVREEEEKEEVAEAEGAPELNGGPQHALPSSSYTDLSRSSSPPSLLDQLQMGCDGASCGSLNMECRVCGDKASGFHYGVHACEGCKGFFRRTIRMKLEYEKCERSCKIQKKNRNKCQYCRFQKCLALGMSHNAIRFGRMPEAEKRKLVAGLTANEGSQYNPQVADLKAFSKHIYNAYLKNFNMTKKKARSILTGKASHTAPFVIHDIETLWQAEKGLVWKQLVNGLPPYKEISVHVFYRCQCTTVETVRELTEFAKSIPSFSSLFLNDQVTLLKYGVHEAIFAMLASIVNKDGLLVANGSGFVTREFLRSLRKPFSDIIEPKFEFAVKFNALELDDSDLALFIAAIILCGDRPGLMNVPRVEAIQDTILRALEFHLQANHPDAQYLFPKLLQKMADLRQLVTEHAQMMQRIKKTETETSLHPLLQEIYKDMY
Sequence of Bile acid receptor (Homo sapiens) (Q96RI1 whole entry, looked up): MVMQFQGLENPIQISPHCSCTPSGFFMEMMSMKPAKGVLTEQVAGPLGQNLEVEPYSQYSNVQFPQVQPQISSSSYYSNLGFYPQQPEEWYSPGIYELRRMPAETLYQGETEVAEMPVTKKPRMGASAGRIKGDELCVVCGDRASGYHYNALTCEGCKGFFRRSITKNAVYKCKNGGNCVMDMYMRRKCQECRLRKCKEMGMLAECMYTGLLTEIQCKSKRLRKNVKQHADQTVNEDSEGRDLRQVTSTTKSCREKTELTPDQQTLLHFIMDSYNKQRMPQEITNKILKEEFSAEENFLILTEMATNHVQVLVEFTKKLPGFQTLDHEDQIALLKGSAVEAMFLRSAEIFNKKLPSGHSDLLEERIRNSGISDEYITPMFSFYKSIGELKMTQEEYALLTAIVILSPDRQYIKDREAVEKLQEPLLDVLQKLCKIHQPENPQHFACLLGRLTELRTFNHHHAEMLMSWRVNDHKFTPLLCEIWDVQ

Cc1ccc(C(C)(C)C)c(O)c1
inactive: [1] | [2] | [3] | [4] | [5] | [6] | [7] | [8] | [9] | [10] | [11] | [12] | [13] | [14] | [15] | [16]

CCCCCCCC/C=C\CCCCCCCC(=O)O
inactive: [1] | [17] | [2] | [18] | [3] | [4] | [5] | [6] | [9] | [10] | [11] | [12] | [14] | [15] | [19] | [20] | [16]

CC1(C)O[C@@H]2C[C@H]3[C@@H]4C[C@H](F)C5=CC(=O)C=C[C@]5(C)[C@@]4(F)[C@@H](O)C[C@]3(C)[C@]2(C(=O)CO)O1
inactive: [1] | [17] | [2] | [4] | [6] | [8] | [10] | [11] | [12] | [13] | [14] | [19] | [20]

ClC/C=C/CCl
inactive: [1] | [17] | [2] | [18] | [4] | [6] | [7] | [8] | [10] | [11] | [12] | [13] | [14] | [19] | [20] | [16]

CCCCCCCCCCC(CO)CCCCCCCC (stereo not given)
inactive: [17] | [2] | [4] | [6] | [7] | [8] | [10] | [11] | [12] | [13] | [14] | [19] | [20] | [16]

CCCCCC1C(=O)CCC1CC(=O)OC (stereo not given)
inactive: [17] | [2] | [4] | [6] | [7] | [8] | [9] | [11] | [12] | [13] | [14] | [19] | [20] | [16]

COc1ccc(-c2coc3cc(O)cc(O)c3c2=O)cc1
inactive: [1] | [2] | [18] | [4] | [6] | [7] | [8] | [9] | [10] | [11] | [12] | [13] | [14] | [16]

C=CC(C)(O)CCC=C(C)C (stereo not given)
inactive: [2] | [3] | [4] | [5] | [6] | [7] | [8] | [9] | [10] | [11] | [12] | [13] | [14] | [19] | [20]

Nc1ccc2c(c1)C(=O)c1ccccc1C2=O
inactive: [17] | [2] | [18] | [4] | [6] | [9] | [10] | [11] | [12] | [13] | [15] | [19] | [20] | [16]

CN(C)CCCN1c2ccccc2Sc2ccc(Cl)cc21
active: [2] 13.8 µM and 18.8 µM | [3] 49 µM and 26.6 µM | [4] 21.9 µM and 26.6 µM | [6] 43.6 µM and 26.6 µM | [15] 34.4 µM
54.9 µM (active) and inactive: [11]
24.5 µM (active) and inactive: [10]
inactive: [5] | [12] | [13] | [14] | [19]

FC(F)(F)C(Cl)Br (stereo not given)
inactive: [17] | [2] | [18] | [4] | [6] | [10] | [11] | [12] | [13] | [14] | [19] | [20] | [16]

COC(=O)CC(=O)OC
inactive: [1] | [17] | [2] | [18] | [4] | [6] | [7] | [8] | [9] | [10] | [11] | [12] | [13] | [14] | [19] | [20] | [16]

IC(I)I
inactive: [1] | [17] | [2] | [18] | [3] | [4] | [5] | [6] | [10] | [11] | [12] | [13] | [14] | [15] | [19] | [16]

CC(C)[C@@H]1CC[C@@H](C)CC1=O
inactive: [2] | [4] | [6] | [9] | [10] | [11] | [12] | [13] | [14] | [19] | [20] | [16]

NCCN
inactive: [1] | [17] | [18] | [6] | [9] | [10] | [11] | [12] | [13] | [14] | [19] | [20] | [16]

CCCOCCO
inactive: [2] | [3] | [4] | [5] | [6] | [7] | [8] | [10] | [11] | [12] | [13] | [14] | [19] | [20] | [16]

Nc1ccc2c(O)cc(S(=O)(=O)O)cc2c1
active: [15] 9.7 µM and 5.45 µM
inactive: [1] | [17] | [2] | [18] | [4] | [6] | [10] | [11] | [12] | [13] | [14] | [19] | [16]
